In the library only some 2.9% were active in any assay of this set; here they are far more common.
LMP1 NFkB inh = Epstein-Barr LMP1 NF-kappaB reporter inhibition; inhibition, % at 12.5 µM; LMP1-induced NF-kappaB luciferase reporter cells, luminescence; 0.69% of 350,000 active; in the data active = inhibition above about 41%; inconclusive = no clear call, values can overlap the other calls
KKLEB cytotox = reduces viability of KKLEB cystic fibrosis airway cells | 0.36% of 360,000 active | KKLEB CF airway cells viability, ATPlite luminescence, overnight; active compounds read low; cells stimulated with P. aeruginosa culture filtrate | activity change (cytotoxicity), % at 5 µM;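 active = corrected activity change at or below -50% at 5 µM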
TRPM1 prom inh = reduces MITF-dependent TRPM1 promoter luciferase signal; inhibition, % at 12.5 µM; SK-MEL-5 TRPM1 promoter luciferase, 24 h; AID 488899; 0.83% of 330,000 active;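 active = mean inhibition across replicates of 60% or more, whatever share of single replicates reaches that level; inconclusive = some that reach 60%, reason not given; inactive = mean inhibition across replicates below 60%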
Shn3 inh set2 = inhibitors of Schnurri-3 3'UTR reporter in osteoblasts; Clone20 osteoblast Shn3 3'UTR firefly luciferase, 24 h; inhibition, % at 12.5 µM; 0.52% of 360,000 active; AID 588674;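 active = mean inhibition of at least 75% with every replicate also reaching 75%; inconclusive = mean inhibition at least 75% but some replicate below; inactive = mean inhibition below 75%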
Peg3 promoter = inhibitors of Peg3 promoter | HeLa PEG-Prom luciferase reporter, luminescence, overnight | inhibition, % at 20 µM | 1.7% of 360,000 active;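 active = inhibition of at least 50% at 20 µM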
CF NFkB inh = inhibitors of cystic fibrosis induced NF-kB; KKLEB NF-kB-GFP reporter, PAF-induced, GFP fluorescence overnight; inhibition, % at 5 µM; 0.86% of 360,000 active; AID 588850;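 active = at least 50% inhibition at 5 µM, scaled per plate between neutral and stimulator controls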;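 also: PAF is a Pseudomonas aeruginosa culture filtrate used as stimulus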
Each line names hits and unclear results; the compound was inactive in the other large screens.

COc1ccc2c(c1)-c1c(ssc1=S)C(C)(C)N2	LMP1 NFkB inh 44.7, CF NFkB inh 81.1
CN(C(=O)CSc1nnnn1-c1ccc(O)cc1)C1CCCCC1	none
O=C(CCl)N1c2ccccc2Oc2ccc3ccccc3c21	TRPM1 prom inh 88
CN(C)S(=O)(=O)c1ccc(Cl)c(C(=O)NCCNC(=O)c2cc(S(=O)(=O)N(C)C)ccc2Cl)c1	LMP1 NFkB inh 71
O=C(NCc1ccc2c(c1)OCO2)c1nc(S(=O)(=O)Cc2ccccc2)ncc1Cl	Shn3 inh set2 94, Peg3 promoter 106, CF NFkB inh 84
CCCc1cnc(NCCNCC(O)COc2ccc(Cl)c(Cl)c2)nc1 (stereo not drawn)	Peg3 promoter 106.9 (no result: Shn3 inh set2)
CCOc1cc(/C=N/O)ccc1OCc1ccc([N+](=O)[O-])cc1	none
O=C1C=C(N(CCO)Cc2ccccc2)c2ccccc2C1=O	TRPM1 prom inh 106, CF NFkB inh 68
Cc1ccc(S(=O)(=O)N2CCOCC2)cc1NC(=O)c1cc(-c2ccccn2)nc2ccccc12	Peg3 promoter 90
CN1CCN(C2=C(Cl)C(=O)c3ccccc3C2=O)CC1	TRPM1 prom inh 100, Peg3 promoter 65
N[C@H]1C(O)O[C@H](CO)[C@@H](O)[C@@H]1O (stereo partly drawn)	none
CC(Sc1ccc(S(=O)(=O)N2CCCCCC2)cn1)C(N)=O (stereo not drawn)	none
Cc1ccc(S(=O)(=O)N(C)C)cc1NC(=O)c1cc(-c2ccncc2)nc2ccccc12	Peg3 promoter 52
C[C@@H]1CN([C@@H](C)CO)C(=O)c2cc(Br)cnc2O[C@H]1CN(C)C(=O)c1ccccc1F	none (no result: TRPM1 prom inh)
CCCS(=O)(=O)NC(=O)C1(C)CCN(C(=O)c2cc(C(C)(C)C)nn2C)C1 (stereo not drawn)	none (no result: LMP1 NFkB inh, TRPM1 prom inh)
NC(CCc1ccccc1)c1csc(Nc2ccc(C(=O)c3ccccc3)cc2)n1 (stereo not drawn)	Peg3 promoter 88 (no result: LMP1 NFkB inh, TRPM1 prom inh)
O=C(O)c1sccc1SCc1ccc(Cl)c(Cl)c1	none
COc1ccc(-c2nc3c4ccccc4ccn3c2Cc2ccsc2)cc1OC	none (no result: LMP1 NFkB inh, TRPM1 prom inh)
C[n+]1ccccc1/C=C1\Sc2ccccc2N1CCO	none
COc1cc(OC)c(OC)cc1/C=C/c1cc(C(=O)O)c2ccccc2n1	none
CCN1C(=C(C#N)C#N)C=Cc2cc(C)ccc21	none
CN(C)Cc1c(C(=O)N/N=C/c2ccc(OCc3ccc(F)cc3)cc2)nnn1-c1nonc1N	none
COc1cc(/C=C/C(=O)c2ccc(F)cc2)cc(OC)c1OC	none
COc1ccc(S(=O)(=O)N2CCC(C(=O)N[C@H](C(=O)NCc3ccccc3)C(C)C)CC2)cc1	none (no result: TRPM1 prom inh)
CCS(=O)(=O)c1c([N+](=O)[O-])ncn1C	Peg3 promoter 60
Cc1c(C(=O)N/N=C/c2ccc(Cl)cc2)[nH]c2ccc(Cl)cc12	CF NFkB inh 61.5
Oc1ccc(-c2nc3c4c(ncn3n2)-c2ccccc2CC42CCCC2)cc1	Peg3 promoter 111
COc1ccc(CCN=Cc2c(C)[nH]n(-c3ccc([N+](=O)[O-])cc3)c2=O)cc1OC	none
Cc1[nH]c2c(C)cccc2c1CCNC(=O)c1ccc2c(c1[N+](=O)[O-])C(=O)c1ccccc1C2=O	Peg3 promoter 103
Oc1ccccc1C1SC(c2ccccc2O)SC(c2ccccc2O)S1 (stereo not drawn)	KKLEB cytotox -88, Peg3 promoter 105, CF NFkB inh 91
COc1ccc(S(=O)(=O)NCc2cccnc2)cc1NC(=O)c1ccccc1C	none
O=C(Oc1c(Cl)cc(Cl)c2cccnc12)c1cccc([N+](=O)[O-])c1	LMP1 NFkB inh inconclusive, Peg3 promoter 54
O=[N+]([O-])c1cccnc1S(=O)(=O)c1ccccc1	KKLEB cytotox -68, Shn3 inh set2 98, Peg3 promoter 82, CF NFkB inh 82
O=C(COc1ccccc1)N(Cc1ccccc1)c1nc(-c2ccccc2)cs1	none
COc1cc(OC)c(NS(=O)(=O)c2cc(C(=O)NCCCN3CCOCC3)ccc2C)cc1Cl	none (no result: TRPM1 prom inh)
NC(=O)CSc1nc2cc3c(cc2c(=O)n1CCCC(=O)NCc1ccc2c(c1)OCO2)OCO3	LMP1 NFkB inh 45
CC1COCC(C)N1C1=C(Cl)C(=O)c2ccccc2C1=O (stereo not drawn)	TRPM1 prom inh 96, Shn3 inh set2 96, Peg3 promoter 100
Oc1cc(Nc2ccccc2)cc2cccnc12	Shn3 inh set2 93.9, CF NFkB inh 77.6
O=C(Nc1ccc(S(=O)(=O)NC2=NCCCCC2)cc1)c1cccc(OC(F)F)c1	none (no result: TRPM1 prom inh)
CSc1ccc(CN2CCc3c([nH]c4ccccc34)C2)cc1	none
COc1ccc(C(=O)/C=C/C(=O)N(CC(=O)NC2CCCCC2)Cc2ccccc2)c(O)c1	TRPM1 prom inh 100, Shn3 inh set2 95, Peg3 promoter 109, CF NFkB inh 71
COc1ccc(/C=C/c2cc(C(=O)O)c3ccccc3n2)cc1	LMP1 NFkB inh 80
COCCNc1nc(NCCCN2CCCC2=O)c2sccc2n1	none (no result: LMP1 NFkB inh, TRPM1 prom inh)
CC1(C)CC(=O)C(CC2=C(O)CC(C)(C)CC2=O)=C(O)C1	LMP1 NFkB inh 66.4
O=C(COc1ccccc1[N+](=O)[O-])Nc1ccc(NC(=O)c2cc3ccccc3o2)cc1	none
Cn1c(N)c(C(=O)CSc2nc3ccccc3c(=O)n2Cc2ccccc2)c(=O)n(C)c1=O	KKLEB cytotox -72, CF NFkB inh 88
COc1ccc(/C(C)=N/NC(=O)c2nnn(-c3nonc3N)c2CN(C)c2ccccc2)cc1	none (no result: LMP1 NFkB inh)
CN(C)c1ncnc2sc(-c3ccccc3)cc12	none
O=C(O)CC1NC(=S)N(Cc2ccccc2)C1=O (stereo not drawn)	Peg3 promoter 52 (no result: TRPM1 prom inh)
C[C@H]1CN([C@@H](C)CO)C(=O)CCCn2cc(nn2)CO[C@@H]1CN(C)C(=O)Nc1ccc(-c2cccs2)cc1	none (no result: LMP1 NFkB inh, TRPM1 prom inh)
c1ccc(-c2nnc(-c3ccccn3)nc2NC2CCCCC2)cc1	LMP1 NFkB inh 86, TRPM1 prom inh 74
O=C(Nc1ccc2c(c1)OCCO2)c1cccc2nc3ccccc3nc12	TRPM1 prom inh 73.1
CN1C2CCC1/C(=C\c1ccccc1)C(=O)/C2=C\c1ccccc1	Peg3 promoter 72.6
C=C1C(=O)c2sccc2C(c2ccc(OC)c(OC)c2)C1COC(C)=O (stereo not drawn)	LMP1 NFkB inh 79.2, KKLEB cytotox -91.5, TRPM1 prom inh 98.4, Shn3 inh set2 99.1, Peg3 promoter 104.8, CF NFkB inh 83.8

Screens (PubChem BioAssay)
